Assay outcomes as filed in PubChem.
Sfp PPTase inh: Sfp phosphopantetheinyl transferase inhibition. Q9F4F7. Potency, µM, for inactives: largest response in the series, negative = inhibition, usual class: inhibitors. Biochemical Sfp PPTase activity, qHTS. actives 3.5% (n = 310,000);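 further: the enzyme is Sfp with the accession as filed and its product quenches rhodamine fluorescence; 0% = enzyme reaction without inhibitor and -100% = no enzyme wells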
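Buffer: 50 mM Hepes-Na pH 7.6, 10 mM MgCl2, 0.01% Nonidet P-40, 0.01% BSA. Enzyme 15 nM, pre-exposed to compound 15 min; substrates then added and fluorescence change tracked over 30 min.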
PLK1 PBD block: PLK1 (human) polo-box domain binding inhibition; P53350; Plk1 PBD binding of FITC phosphopeptide, fluorescence polarization; Potency, µM, without a hit: max response, negative = inhibition, most hits filed as inhibitors; actives 2.8% (n = 360,000); AID 720504; further: series mostly up to about 57 µM; on the % scale 0 is the no-effect control and ±100 the full control effect; nearly all actives have a fitted effect of over 65% in size
HP1b chromo inh: inhibitors of HP1-beta chromodomain binding to methylated histone tails; AlphaScreen HP1-beta / biotin-H3K9me3 peptide binding; AID 540317; P83916; actives 0.56% (n = 390,000); Potency, µM (titrated, usually from 114 µM), inactives show at the top dose activity change, negative = inhibition, most hits filed as inhibitors; further: nearly all actives have a fitted effect of over 70% in size
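AlphaScreen: HP1-beta (50 nM) preformed 30 min with biotin-H3(1-18)K9me3 peptide (50 nM) in PBS pH 7.4, 0.01% Tween-20. Compound added for 30 min at RT, then streptavidin donor/nickel chelate acceptor beads (10 ug/mL) for 30 min.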
G9a inh: blocks human histone lysine methyltransferase G9a | Q96KQ7 | G9a H3K9 monomethylation, AlphaScreen, 2 h | Potency, µM (top dose mostly 102 µM), for the others: at the highest dose activity, negative = inhibition, most hits filed as inhibitors | actives 8.8% (n = 350,000) | AID 504332; further: on the % scale 0 is the no-effect control and ±100 the full control effect; nearly all actives have a fitted effect of over 75% in size
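Using a bead-based AlphaScreen, monomethylated H3K9 product from 2 h room-temperature reactions (G9a 20 nM, peptide 500 nM, SAM 20 uM) was detected with 0.5 ug/mL rabbit anti-H3K9me1 antibody.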
JMJD2A Tudor inh: inhibitors of human JMJD2A Tudor domain. O75164. AlphaScreen JMJD2A-Tudor / H3K4me3 peptide binding. Potency, µM (top dose mostly 114 µM), without a hit: at the highest dose activity change, negative = inhibition, most hits filed as inhibitors. actives 4.4% (n = 390,000); further: on the % scale 0 is the no-effect control and ±100 the full control effect; nearly all actives have a fitted effect of over 50% in size
BAZ2B inh: inhibitors of human BAZ2B bromodomain | Q9UIF8 | AlphaScreen BAZ2B-H3K14Ac peptide displacement | Potency, µM (titrated, usually from 114 µM), inactives show at the highest dose activity change, negative = inhibition, most hits filed as inhibitors | actives 4.4% (n = 360,000); further: on the % scale 0 is the no-effect control and ±100 the full control effect; nearly all actives have a fitted effect of over 60% in size
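Inhibition is scored as reduced AlphaScreen emission. The BAZ2B/b-H3(5-23)K14Ac complex (50 nM each) in PBS pH 7.4, 0.01% Tween-20 meets compound (up to 110 uM) for 30 min at RT before bead addition.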
An asterisk follows results filed as active; ? = inconclusive; nt = no result given; ! = not confirmed by another sample; [ ] = dose if it differs, or a comment. Shown are actives, neighbours in structure and some others; about 12% of the full set was active somewhere. The call rests on the fitted dose curve; in most records, active means well fitted curve in the direction sought with a large enough effect; inconclusive means small, poorly fitted or top-dose-only effect, or another doubt; inactive means no such curve, though single readings can be large; an effect the other way counts as inactive or inconclusive. Potency means the concentration at half of the fitted maximal effect.

SMILES | Sfp PPTase inh | PLK1 PBD block | HP1b chromo inh | G9a inh | JMJD2A Tudor inh | BAZ2B inh
COC(=O)C(C(C)C)N(Cc1cc(OC)cc(OC)c1)S(=O)(=O)CCl (configuration not stated) | nt | 0% | 82% | nt | 15% | nt
COc1ccc(Br)cc1CNC(=O)c1ccc2nc(C(C)C)oc2c1 | nt | nt | 0%[57 µM] | 6%[59 µM] | -23% | 3%
N#CC1=C(N)Nc2ncnn2C1c1ccc(F)cc1 (configuration not stated) | 5% | 6% | 40% | 40µM* | -4% | 14%
CCOCCn1c(SCC(=O)OCc2ccccc2)nc2c1c(=O)[nH]c(=O)n2C | 14% | 21µM* | 6% | 26%[12.7 µM] | -4% | -2%
O=C(Nc1cccc(C(=O)Nc2ccc(S(=O)(=O)O)c3cc(S(=O)(=O)O)cc(S(=O)(=O)O)c23)c1)Nc1cccc(C(=O)Nc2ccc(S(=O)(=O)O)c3cc(S(=O)(=O)O)cc(S(=O)(=O)O)c23)c1 | 45µM*! | nt | nt | 0.6µM* | nt | nt
O=C(OCc1ccccc1)/C(=C(\O)c1ccccc1Br)c1ccc(-c2ccccc2)cn1 | nt | 1% | 80% | -4%[2.33 µM] | -8% | 56µM*
CN(C)S(=O)(=O)c1cc(NC(=O)CN2CCNC(=O)C2)ccc1Cl | 1% | -10% | 24% | 11%[59 µM] | -10% | 2%
COc1ccc(C(=O)Nc2cc(C)c(NC(=O)c3ccccn3)cn2)cc1 | -17% | -9% | 37% | 45µM* | -12% | -21%
CCN(CC)c1ccc(-c2n[nH]c(=S)n2-c2ccccc2)cc1 | -12% | -11% | -3% | 1.4µM* | 20µM* | -38%
CCOc1ccc(NC(=O)c2ccc(NCC(=O)N3CCCCCC3)cc2)cc1 | 14% | -14% | 48% | 25µM* | -8% | 0%
N#C/C(=C/c1cn(-c2ccccc2)nc1-c1cccc(OCc2ccccc2)c1)C(=O)NCCCn1ccnc1 | -27% | -1% | ? | -11%[59 µM] | 40µM* | 10µM*
CCn1c(=S)[nH]c2cc(S(=O)(=O)N3CCCCC3)ccc21 | -18% | 27µM* | -22% | ? | 79µM* | 4%
O=C(Cn1cc([N+](=O)[O-])cn1)Nc1ccc(Cn2cc(Br)cn2)cc1 | 1% | 3% | 20% | 2.2µM* | -6% | -38%
C#CCOCCOCCOCCNc1nc(N2CCN(C(=O)CCCCCCCCCCNC(=O)[C@H]([C@@H](C)CC)n3cc(CCCCN=C(N)N)nn3)CC2)nc(N2CCN(C(=O)CCCCCCCCCCNC(=O)[C@H]([C@@H](C)CC)n3cc(CCCCN=C(N)N)nn3)CC2)n1 | nt | nt | nt | -9%[2.33 µM] | nt | 50µM*
COc1ccc(C2CC(c3cccs3)=NN2C(=O)c2ccco2)cc1OC (configuration not stated) | -9% | -10% | -9% | -3%[59 µM] | -27% | ?
O=C(O)CCC(=O)NNc1nc2ccccc2nc1-c1ccccc1 | 56µM* | -6% | 12% | nt | -5% | -8%
Cn1c(=N)n(CC(O)c2ccco2)c2ccccc21 (configuration not stated) | 89µM* | 1% | 20% | 2%[59 µM] | 9% | 4%
Cc1cccc(NC(=O)CSc2nnc([C@H](C)NC(=O)OC(C)(C)C)o2)c1C | 10% | 27µM* | 8% | 9% | ? | -12%[57.1 µM]
COc1cc(C#N)c(NS(=O)(=O)c2ccc3[nH]c(=O)sc3c2)cc1OC | 10% | -20% | 32% | 21% | -7% | -7%[57.1 µM]
COc1ccc(-c2ccc3ncnc(NCC4CCCO4)c3c2)cc1OC (configuration not stated) | nt | nt | nt | nt | -35% | nt
O=C(O)COc1ccccc1/C=N/NC(=O)CSc1nnc(SCc2ccc(Cl)cc2)s1 | 2% | -15% | 21% | -9% | -7% | ?
CCN(CC)CCCNCC(=O)Nc1ccc2c(c1)CCC2 | 89µM* | -2% | ? | 35µM* | 28µM* | 56µM*
O=C(Nc1ccccc1OC(F)F)c1ccc(N2CCCC2=O)cc1 | nt | -16% | nt | nt | nt | nt
CCCNC(=O)CCn1c(=S)oc2ccccc21 | 10% | 12µM* | -7% | 24% | -19%[11.4 µM] | 1%
O=C(Cc1ccsc1)NCC(=O)Nc1ccccc1Br | nt | -13% | 36% | nt | -14% | nt
SMILES | Sfp PPTase inh | PLK1 PBD block | HP1b chromo inh | G9a inh | JMJD2A Tudor inh | BAZ2B inh
CCOC(=O)CN1c2ccccc2NC(=O)CC1C (configuration not stated) | 15% | -16% | 48% | 45µM* | -25% | 0%
O=C(OCc1c(-c2ccccc2)ncc2ccccc12)c1cccc(Br)c1 | nt | -3% | 56% | -2%[0.501 µM] | 10% | 2%
CN(C)CCCN(C(=O)c1cccc(N2C(=O)CCC2=O)c1)c1nc2cc3c(cc2s1)OCO3 | 6% | -2% | 39% | ? | -5%[11.4 µM] | nt
CCCCn1nnc(NC(=S)NC(=O)c2ccc(-c3cccc(Cl)c3Cl)o2)n1 | ? | ? | -24% | 45µM* | ? | -8%
CCC(C(=O)N(C)Cc1ccccc1)n1nc(C)c2sc3ccccc3c2c1=O (configuration not stated) | nt | nt | 9% | 1%[59 µM] | -22% | 1%
CCCOc1ccc(CN(C(=O)Cc2coc3ccc(CC)cc23)C2CCS(=O)(=O)C2)cc1 (configuration not stated) | nt | nt | 28% | -23%[59 µM] | -21% | -20%
O=S(=O)(N/N=C\c1ccccc1O)c1ccc(Cl)cc1 | 19% | -9% | 14% | ? | -28% | -25%
Cc1cccc(-c2n[nH]c(=S)n2-c2ccccc2)c1[N+](=O)[O-] | 2% | -5% | 23% | 2.2µM* | 35µM* | 5%
COc1ccc(NC(=O)C2=C(C)Nc3nc(SCc4ccccc4)nn3C2c2cc(OC)ccc2OC)cc1 (configuration not stated) | nt | nt | 20% | -3%[59 µM] | -5% | -11%
C[C@@H]1CN([C@@H](C)CO)S(=O)(=O)c2ccc(Br)cc2O[C@H]1CN(C)C(=O)c1ccccc1F | nt | -20% | nt | nt | nt | nt
O=C(Cn1c(=O)ccc2cc(S(=O)(=O)N3CCCC3)ccc21)Nc1ccccc1 | nt | nt | 12%[57 µM] | 4%[59 µM] | -15% | -2%
COc1ccc(C(C)=O)cc1Cn1c(C)c(C(=O)NCc2cccc(C)c2)sc1=O | nt | -11% | nt | nt | nt | nt
COc1cc(OC)c2c(O)c3c(c(-c4c5c(c(O)c6c(OC)cc(OC)cc46)CO[C@@H](C)[C@H]5O)c2c1)[C@H](O)[C@H](C)OC3 | ? | 21µM* | ? | 9%[12.7 µM] | 50µM* | 45µM*
Cc1ccc(C2=NN(C(=O)CCCC(=O)O)C(c3ccco3)C2)cc1 (configuration not stated) | 45µM* | -3% | 12% | -10% | -7% | -12%
CCOC(=O)c1cccc(NC(=O)/C=C/c2ccc3c(c2)OCO3)c1 | 79µM* | -12% | 34% | 9%[59 µM] | 1%[57.1 µM] | 5%
CCNC(=O)C1(C)CCN(C(=O)c2cccnc2SC)C1 (configuration not stated) | nt | 1% | nt | nt | nt | nt
Cc1ccc(S(=O)(=O)N2CCN(C(=O)/C=C/c3ccco3)CC2)cc1 | ? | -19% | ? | 45µM* | 79µM* | 50µM*
O=S(=O)(c1ccc(N=C2NN=C(c3cc(F)ccc3F)CS2)cc1)N1CCOCC1 | -20% | ? | -18% | 11% | -32% | 23%
